This is a sample that favours compounds with a hit; in the whole collection about 12% have one here.
HCV inhibitor – qHTS Assay for Inhibitors of Hepatitis C Virus (HCV); Huh7.5.1 HCVcc-Cre infection, luciferase reporter, 44 h; Potency, µM (top dose mostly 41.8 µM), for inactives: at the highest dose activity change, negative = inhibition, actives largely listed as inhibitors; actives 3.4% (n = 340,000); note: % is set by controls: 0 for no effect and ±100 for the full control effect
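1,000 cells/well; 4 h culture; + compound; + HCVcc-Cre (~0.5 moi); 44 h; luciferase substrate, RT 15 min; read 15 sec.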
AMA1 RON2 block – qHTS for Inhibitors of AMA1-RON; Towards Development of Antimalarial Drug Lead: Primary Screen; Plasmodium falciparum AMA1 (3D7) - RON2 peptide interaction; AlphaScreen AMA1-biotinylated RON2 peptide binding; Potency, µM (titrated, usually from 58.2 µM), inactives show top-dose activity change, negative = inhibition, actives largely listed as inhibitors; actives 0.2% (n = 360,000);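 note: 0% = vehicle wells and -100% = peptide control; nearly all actives have a fitted effect of over 45% in size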
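AMA1 (3D7) with his tag at 25 nM final met compounds first, then biotinylated RON2 peptide at 25 nM; detection used donor plus acceptor beads, 10 µg/mL apiece, read by AlphaScreen after 30 min at room temperature.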
Pf growth 96h – Primary qHTS for delayed death inhibitors of the malarial parasite plastid, 96 hour incubation | actives 6.9% (n = 320,000) | Potency, µM (highest dose often 28.7 µM), inactives show at the highest dose activity change, negative = inhibition, usual class: inhibitors | P. falciparum luciferase reporter growth, 96 h | AID 504834, 2011; note: % is set by controls: 0 for no effect and ±100 for the full control effect
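Parasite growth measured via integrated firefly luciferase reporter in P. falciparum. Infected erythrocytes at 2% hematocrit, 0.05% parasitemia final were treated 96 hours at 37 C under 5% CO2, and luminescence was read.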
NS1 inh – qHTS Assay for Inhibitors of Influenza NS1 Protein Function; Potency, µM (doses to about 46.1 µM), for inactives: top-dose activity, positive = more growth; actives 0.4% (n = 270,000); AID 2326, 2010; calls by dose curve; note: actives are rising curves; nearly all actives have a fitted effect of over 50% in size
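Read-out: OD600 growth recovery of NS1-expressing budding yeast. Cells grown overnight at 30C in -URA glucose medium, washed, resuspended and diluted 1:100 in 2% galactose assay medium, pH 6.0. Same strain lacking NS1 served as positive control.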
SARS PLpro yeast – qHTS of Yeast-based Assay for SARS-CoV PLP; S. cerevisiae expressing SARS-CoV PLpro, growth rescue; Potency, µM (titrated, usually from 32.9 µM), without a hit: at the highest dose activity, positive = growth rescue, hits mostly activators; actives 0.19% (n = 330,000); calls by dose curve; note: 0% is about no effect; nearly all actives have a fitted effect of over 55% in size
Pf growth 48h – Primary qHTS for delayed death inhibitors of the malarial parasite plastid, 48 hour incubation | P. falciparum luciferase growth in erythrocytes, 48 h | AID 504832, 2011 | Potency, µM (series often up to 28.7 µM), for the others: at the top dose activity change, negative = inhibition, usual class: inhibitors | actives 5.9% (n = 310,000); note: % is set by controls: 0 for no effect and ±100 for the full control effect
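Erythrocytes infected with P. falciparum carrying an integrated firefly luciferase reporter (2% hematocrit, 0.1% parasitemia final) were exposed to compounds in RPMI 1640 with 0.5% Albumax at 37 C, 5% CO2. Growth inhibition was scored as reduced luminescence.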
Starred values were filed as active, the others as inactive. Unless noted, calls come from the whole dose curve; as a rule, active = well fitted curve in the direction sought with a large enough effect; inconclusive = small, poorly fitted or top-dose-only effect, or another doubt; inactive = no such curve, though single readings can be large; an effect the other way counts as inactive or inconclusive. Potency is the fitted concentration of half-maximal effect.

CCOC(=O)N1CCC(N2C(=O)c3ccc(C(=O)NCc4ccc(F)cc4)cc3C2=O)CC1 was read as HCV inhibitor 0.8%, AMA1 RON2 block 6.0%, Pf growth 96h -2.7%, NS1 inh -44.2%, SARS PLpro yeast -9.7% and Pf growth 48h 46.1%.
C#Cc1ccc([C@@H]2C=C(C(=O)N3CCN(Cc4ccccc4)CC3)O[C@H](OCC)[C@H]2CCCO)cc1 was read as HCV inhibitor inconclusive, AMA1 RON2 block -13.2%, Pf growth 96h 6.57µM*, NS1 inh -8.5%, SARS PLpro yeast 0.3% and Pf growth 48h inconclusive.
For O=C1C2C3C=CC(C4CC34)C2C(=O)N1/N=C/c1ccc([N+](=O)[O-])o1 (stereo unspecified) the results were HCV inhibitor 11.2µM*, AMA1 RON2 block 0.0%, Pf growth 96h -30.1%, SARS PLpro yeast -13.0% and Pf growth 48h -38.2%.
For CCN(CC)C(=O)CSc1nnc(-c2ccccn2)n1Cc1ccccc1 the results were HCV inhibitor 16.9%, AMA1 RON2 block 1.2%, Pf growth 96h 1.6%, NS1 inh 0.1%, SARS PLpro yeast -0.2% and Pf growth 48h -15.2%.
Screening O=C1Nc2ccccc2/C1=N\c1sc2c(c1C(=O)Nc1ccccc1)CCCC2 returned HCV inhibitor 1.4%, AMA1 RON2 block 25.8%, Pf growth 96h 2.33µM*, NS1 inh 3.7%, SARS PLpro yeast -50.9% and Pf growth 48h 7.38µM*.
O=C(NCc1ccco1)c1ccc(COc2ccccc2Cl)cc1 was read as HCV inhibitor 11.2µM*, AMA1 RON2 block -0.7%, Pf growth 96h inconclusive, NS1 inh -6.1%, SARS PLpro yeast -16.0% and Pf growth 48h inconclusive.
`CC(O)(Cc1cccnc1)c1cccs1` (stereo unspecified) gave HCV inhibitor 21.3% and AMA1 RON2 block 22.2%.
Screening COCCNCC(=O)Nc1ccc(C)c(S(=O)(=O)N2CCCCC2)c1 returned HCV inhibitor 3.7%, AMA1 RON2 block -2.8%, Pf growth 96h -2.7%, SARS PLpro yeast 2.6% and Pf growth 48h -2.5%.
For CC(C)[C@H](NS(=O)(=O)c1ccc(Cl)cc1)C(=O)OCC(=O)NCCN1C(=O)CSC1=O the results were HCV inhibitor 3.8%, AMA1 RON2 block -2.4%, Pf growth 96h 33.1%, NS1 inh -3.4%, SARS PLpro yeast 3.2% and Pf growth 48h 14.5%.
Screening CCCN1CCN(CC(=O)Nc2nncs2)CC1 returned HCV inhibitor 3.4%, AMA1 RON2 block 17.0%, Pf growth 96h -0.2%, NS1 inh 0.3%, SARS PLpro yeast 6.5% and Pf growth 48h 5.3%.
For Cc1sc2nc(CN3CCCC3)nc(N3CCN(C(=O)c4ccco4)CC3)c2c1C the results were HCV inhibitor inconclusive, AMA1 RON2 block -3.8%, Pf growth 96h 3.7µM*, SARS PLpro yeast 0.3% and Pf growth 48h inconclusive.
CCCCn1c(CCC(=O)O)nc2cc(S(=O)(=O)N(CC)CC)ccc21 was read as HCV inhibitor inconclusive, AMA1 RON2 block 4.1%, Pf growth 96h inconclusive, NS1 inh -0.1%, SARS PLpro yeast -0.7% and Pf growth 48h inconclusive.
`Cc1c(Cl)cccc1NC(=O)CCN1C(=O)C2CC=CCC2C1=O` (stereo unspecified) gave AMA1 RON2 block 27.7%, Pf growth 96h 5.22µM*, NS1 inh 10.7%, SARS PLpro yeast -2.2% and Pf growth 48h 12.6%.
For CCOc1ccc(S(=O)(=O)NCc2ccc(F)cc2)c2cccnc12 the results were HCV inhibitor -3.0%, AMA1 RON2 block 12.7%, Pf growth 96h 6.57µM*, NS1 inh -6.6%, SARS PLpro yeast -1.9% and Pf growth 48h -0.3%.
For C(=N\NC1=Nc2cccc3cccc1c23)/c1ccccn1 the results were HCV inhibitor 2.82µM*, AMA1 RON2 block 5.0%, Pf growth 96h inconclusive, SARS PLpro yeast -3.3% and Pf growth 48h inconclusive.
CCOC(=O)C1CCN(C(=O)CN(C)S(=O)(=O)c2cc(C)ccc2OC)CC1 was read as HCV inhibitor -3.7%, AMA1 RON2 block -3.7%, Pf growth 96h inconclusive, NS1 inh 0.8%, SARS PLpro yeast -3.3% and Pf growth 48h -13.1%.
Screening CC(C)(C)NCC(O)(c1ccc(Cl)cc1)c1ccc(Cl)cc1 returned HCV inhibitor inconclusive, AMA1 RON2 block -15.7%, Pf growth 96h inconclusive, SARS PLpro yeast 3.1% and Pf growth 48h inconclusive.
COc1cc2c(cc1OC)CN(CC(=O)Nc1ccccc1C(=O)NCc1ccccc1)CC2 was read as HCV inhibitor -26.3%, AMA1 RON2 block 5.6%, Pf growth 96h 2.94µM*, NS1 inh 4.6%, SARS PLpro yeast -0.5% and Pf growth 48h 16.5µM*.
`Cc1ccc(-n2c(C)cc(/C([O-])=C(/C(=S)Nc3ccc(F)c(Cl)c3)[n+]3ccccc3)c2C)cc1` gave HCV inhibitor inconclusive, AMA1 RON2 block 22.6%, Pf growth 96h inconclusive, NS1 inh 19.8% and SARS PLpro yeast 4.1%.
`O=C(CCC(=O)N1CCN(Cc2ccc(F)cc2)CC1)Nc1nnc(C(F)(F)F)s1` gave HCV inhibitor 12.9%, AMA1 RON2 block 4.9%, Pf growth 96h 37.3%, NS1 inh -1.0%, SARS PLpro yeast 1.3% and Pf growth 48h -3.2%.
Cc1csc2nc(O)c(C(=O)NCCCc3ccccc3)c(=O)n12 was read as HCV inhibitor inconclusive, AMA1 RON2 block 76.6%, Pf growth 96h 47.8%, SARS PLpro yeast 4.4% and Pf growth 48h -1.0%.
